Hits are enriched below; roughly 6.6% of the tested compounds scored in any of these assays.
Mdm2-MdmX inh – human Mdm2/MdmX binding inhibition; SaOS-2 split-luciferase Mdm2/MdmX complementation, luminescence; inhibition, % at 8 µM; O15151+Q00987; actives 3% (n = 330,000); AID 485346;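 active means inhibition of at least 50% at 8 µM in the primary screen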
Target sequence (O15151 whole entry, looked up): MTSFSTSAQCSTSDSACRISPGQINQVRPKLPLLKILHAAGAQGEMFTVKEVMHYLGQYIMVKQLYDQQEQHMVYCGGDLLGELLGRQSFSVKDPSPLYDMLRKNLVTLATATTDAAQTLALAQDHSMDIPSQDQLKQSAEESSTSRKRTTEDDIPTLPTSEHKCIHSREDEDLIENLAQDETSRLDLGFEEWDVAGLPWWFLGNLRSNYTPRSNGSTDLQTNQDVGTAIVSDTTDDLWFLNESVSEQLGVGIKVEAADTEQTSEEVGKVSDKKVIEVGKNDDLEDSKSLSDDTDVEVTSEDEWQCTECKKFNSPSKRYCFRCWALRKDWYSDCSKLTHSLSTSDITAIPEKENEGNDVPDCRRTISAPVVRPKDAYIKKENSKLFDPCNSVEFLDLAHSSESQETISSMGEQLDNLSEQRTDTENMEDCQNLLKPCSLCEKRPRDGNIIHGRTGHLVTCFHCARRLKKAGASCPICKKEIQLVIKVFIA
Target sequence (Q00987 whole entry, looked up): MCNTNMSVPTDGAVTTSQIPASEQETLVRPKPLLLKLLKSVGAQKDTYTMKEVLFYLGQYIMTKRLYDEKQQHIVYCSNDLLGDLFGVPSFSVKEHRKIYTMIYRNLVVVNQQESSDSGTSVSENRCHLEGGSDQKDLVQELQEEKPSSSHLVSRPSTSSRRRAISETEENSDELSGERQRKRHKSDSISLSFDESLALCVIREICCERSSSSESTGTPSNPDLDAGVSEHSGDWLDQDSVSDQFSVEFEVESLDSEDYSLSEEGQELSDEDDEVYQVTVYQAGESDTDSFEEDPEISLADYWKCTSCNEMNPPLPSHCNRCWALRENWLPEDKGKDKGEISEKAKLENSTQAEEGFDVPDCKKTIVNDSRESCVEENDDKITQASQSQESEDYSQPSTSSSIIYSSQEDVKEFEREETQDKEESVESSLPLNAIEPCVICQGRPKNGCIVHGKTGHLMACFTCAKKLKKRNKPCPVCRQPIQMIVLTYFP
NR3A LBD binder – modulates the human NR3A ligand-binding domain. Tm shift relative to glycine control, % at 25 µM. actives 2.5% (n = 340,000). NR3A LBD differential scanning fluorimetry, Tm shift; 0% = protein alone, 100% = glycine-bound protein;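 active means melting temperature shift of at least 10% of the positive control shift, at one fixed dose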
MPTP block – blocks calcium-induced mitochondrial swelling | AID 602449 | isolated mouse mitochondria, Ca2+ swelling absorbance, 30 min | actives 1.4% (n = 360,000) | inhibition, % at 10 µM;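 active means inhibition of 50% or more, scaled per plate between neutral and stimulator controls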;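 further: 0% = DMSO wells given calcium and 100% = 1 mM EGTA wells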
Beta apoptosis – beta cell apoptosis inhibition; INS-1E cytokine-induced death, ATP luminescence, 48 h; percent of positive-control rescue, neutral wells zero; protection from apoptosis, % (no concentration beside the values); actives 0.8% (n = 300,000);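 active means Every replicate reaches about 75%, or at least half do and their mean reaches it too, limit read from the data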;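 further: 0% = cytokine-treated negative control wells and 100% = positive control rescue; higher means more ATP so stronger rescue from cytokine killing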
CSC inhib – blocks cancer stem cells. AID 2717. actives 1.1% (n = 300,000). inhibition, % at 7.5 µM. cancer stem cell-like cells viability, luminescence; in the data active means inhibition above about 75%; tested in HMLE shEcad cells
Gli-Sufu block – antagonists of Gli-Sufu signaling; Sufu-KO-LIGHT fibroblasts, Gli luciferase reporter luminescence; inhibition, % at 5 µM; actives 0.74% (n = 340,000);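 active means inhibition above about 55%, limit read from the data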;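 further: 0% = DMSO-treated cells and 100% = wells with medium but no cells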
Rh123 counter – membrane potential counter-screen of mitochondrial pore inhibitors | inhibition, % at 10 µM | shares compounds with MPTP block | AID 624504 | actives 78% (n = 5,000) | isolated mitochondria, Rhodamine 123 fluorescence; in the data active means inhibition above about 22%;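 further: 0% = DMSO vehicle and 100% = positive control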
MPTP swell DR – dose response confirmation of mitochondrial permeability transition pore inhibitors; shares compounds with MPTP block; isolated mitochondria swelling, absorbance; IC50, µM; actives 58% (n = 780); in the data active means IC50 below about 20 µM
MPTP counter DR – MPTP inhibitor counter-screen activity, dose response | shares compounds with MPTP block | isolated mitochondria counterscreen, fluorescence read-out | IC50, µM | actives 49% (n = 780) | AID 651564; in the data active means IC50 below about 80 µM
Starred values were filed as active, the others as inactive; i = inactive; . = not tested or not shown.

SMILES | Mdm2-MdmX inh | NR3A LBD binder | MPTP block | Beta apoptosis | CSC inhib | Gli-Sufu block | Rh123 counter | others
CCN(CC)S(=O)(=O)c1ccc(N2CCCC2)c(NC(=O)CSCc2c(C)noc2C)c1 | . | . | 1 | . | . | . | .
CCOC(=O)C1(CCOc2ccccc2)CCN(Cc2cccs2)CC1 | 9 | 1 | 52* | 7 | 20 | 12 | 8 | MPTP swell DR=17*;MPTP counter DR=48*
CCN1CCN(S(=O)(=O)c2ccc(Cl)c(C(=O)NCc3ccco3)c2)CC1 | -1 | 2 | 0 | -3 | -4 | -5 | .
O=C(/C=C/c1ccco1)Nc1ccc2c(c1)OCO2 | -90 | -1 | 4 | 7 | . | -52 | .
CCC(Oc1ccccc1)C(=O)Nc1nnc(S(=O)(=O)N2CCCC2)s1 (stereo not drawn) | 0 | -5 | 85* | -8 | 1 | 5 | 20*
Fc1cccc(Cc2c(-c3ccc(Cl)cc3)nc3c(Cl)cc(C(F)(F)F)cn23)c1 | . | . | 2 | . | . | . | .
COc1cc2c(cc1NC(=O)c1ccc(C)c([N+](=O)[O-])c1)oc1ccccc12 | 21 | 1 | 2 | -3 | -3 | 3 | .
CCN(C[C@H]1N[C@@](Cc2ccccc2)(C(=O)OC)[C@H]2C(=O)N(Cc3ccccc3)C(=O)[C@@H]12)C(=O)COc1ccccc1 | -1 | -2 | 0 | -3 | -7 | 3 | .
CC(CCc1ccc(O)cc1)NC(c1ccccc1)c1ccc(Cl)cc1 (stereo not drawn) | -1 | -6 | 2 | 1 | 48 | 15 | .
COc1ccc(NS(=O)(=O)c2ccc(N3CCOCC3)c(NC(=O)C(C)C)c2)cc1 | 26 | 0 | 76* | 7 | 6 | 34 | 55*
COCCNC(=O)CCCn1c(=O)c2cc(OC)c(OC)cc2n(CC(=O)c2cccc(OC)c2)c1=O | -10 | 2 | 1 | -7 | -4 | 8 | .
CC1CCc2nc(NC(=O)CN3CCN(Cc4ccc5c(c4)OCO5)CC3)sc2C1 (stereo not drawn) | 32 | -1 | 56* | 17 | 10 | 19 | 7 | MPTP swell DR=i;MPTP counter DR=46*
CCN(CC)CCNC(=O)c1cc2c(-c3ccc(Cl)cc3)nn(C)c2s1 | 39 | -4 | 86* | . | . | 22 | -26
O=C(C[n+]1cnn(CC(=O)c2ccc(Cl)cc2Cl)c1)c1ccc([N+](=O)[O-])cc1 | . | -5 | 58* | 7 | 21 | 9 | -15 | MPTP swell DR=7.1*;MPTP counter DR=>80
COC(=O)c1ccc(CSc2ccccc2NC(=S)Nc2cccc(C(F)(F)F)c2)o1 | . | . | 86* | . | . | . | 90*
CC1(O)CC(c2ccc(Cl)cc2)=NN1C(=O)c1ccc([N+](=O)[O-])cc1 (stereo not drawn) | 32 | -3 | 73* | 48 | 86* | -24 | 81*
COc1ccccc1C1CCN(C(=O)c2ccc(C(C)(C)C)cc2)CC1 | 28 | -1 | 2 | 5 | 9 | 7 | .
O=C(Nc1cccc(F)c1)C1CCCCC1 | -4 | -1 | -1 | -2 | 0 | -5 | .
O=C(c1c[nH]c2ccccc12)C(O)C(c1ccccc1)N1CCOCC1 (stereo not drawn) | 2 | -2 | 0 | 1 | 0 | -3 | .
O=Cc1ccc(OC(=O)c2cccnc2)cc1 | 27 | -1 | -1 | 2 | 9 | -23 | .
CC(C(=O)Nc1cccc(Br)c1)c1ccc([N+](=O)[O-])cc1 (stereo not drawn) | 29 | -11 | 58* | 1 | 2 | 0 | 78*
COC(=O)c1ccccc1NC(=O)CSCC(=O)Nc1ccccc1 | 12 | -1 | -2 | 3 | -23 | 3 | .
O=C(C1CCN(S(=O)(=O)c2ccccc2[N+](=O)[O-])CC1)N1CCOCC1 | 27 | -5 | 0 | 21 | -2 | -2 | .
Cc1cccc(Nc2ncccc2C(=O)O)c1C | -13 | 1 | -4 | -2 | -19 | -2 | .
FC(F)(F)c1cccc(NC(=S)Nc2ccc(Cl)cc2Cl)c1 | 11 | 7 | 98* | 12 | 65 | 16 | 109*
SMILES | Mdm2-MdmX inh | NR3A LBD binder | MPTP block | Beta apoptosis | CSC inhib | Gli-Sufu block | Rh123 counter | others
COc1ccc(-c2nc3c4c(ncn3n2)-c2ccccc2CC42CCCC2)cc1 | -5 | -2 | 78* | -9 | 4 | 6 | 1 | MPTP swell DR=>100;MPTP counter DR=>80
CCc1nnc(NS(=O)(=O)c2ccc(NC(=S)NC(=O)/C=C/c3ccc(F)cc3)cc2)s1 | -16 | 8 | 53* | 4 | -7 | 0 | 40*
CN1CCN(c2ccc(CNS(=O)(=O)Cc3cccc(C(F)(F)F)c3)cc2)CC1 | 21 | 1 | 84* | 86* | 44 | 38 | 86*
COc1cc(OC)c(NC(=S)Nc2cc(Cl)cc(Cl)c2)cc1Cl | -14 | 27* | 104* | -11 | 38 | -2 | 84*
CCCCN1C(=N)N([C@@H](C)CN2CCC[C@H]2CN2C(N)=NC[C@H]2CC(C)C)C[C@H]1Cc1ccccc1 | -30 | -1 | 67* | -1 | 4 | 0 | 1 | MPTP swell DR=9*;MPTP counter DR=>80
COC(=O)CN1C(=O)N/C(=C/c2cc(OC)c(OC)cc2C)C1=O | 16 | -1 | 1 | -4 | -16 | -1 | .
Oc1ccccc1C=NNC(=S)NN=Cc1ccccc1O | . | 27* | 90* | . | . | 27 | 67*
Cc1ccc(SCCC(=O)Nc2ccc(Br)c(C)c2)cc1 | 23 | -2 | 86* | -6 | 27 | -2 | 92*
Cc1sc2ncnc(NCC(O)c3ccccc3)c2c1C (stereo not drawn) | -10 | -2 | 69* | 88* | -17 | 22 | 58*
Cc1ccc(F)cc1NCC(=O)Nc1ccc(Br)cc1 | -22 | -3 | 71* | -6 | -1 | -17 | 72*
CCNc1nc(NCC)nc(Oc2ccc(OCC)nn2)n1 | 21 | 0 | 0 | -5 | 10 | 3 | .
Fc1ccc(-n2cc(CNCCc3ccccn3)c(-c3ccccc3Cl)n2)cc1 | 49 | 2 | 72* | 15 | -11 | -10 | 1 | MPTP swell DR=9.8*;MPTP counter DR=48*
Cc1[nH]nc(Nc2ccc(Br)cc2)c1[N+](=O)[O-] | -134 | -2 | 57* | 14 | 12 | -65 | 72*
O=C(O)CCCCCN1C(=O)/C(=C\c2ccc(-c3ccc(Cl)cc3)o2)SC1=S | 0 | 0 | 88* | 2 | 21 | 0 | 47*
Oc1ccccc1/C=N/NC(=S)NC1CC2CC1C1C=CCC21 (stereo not drawn) | 36 | 9 | 59* | 28 | 100* | -26 | 54*
CC1(C(=O)NCC(F)(F)F)CCN1C(=O)Cc1ccc(-c2ccccc2)cc1 (stereo not drawn) | . | . | 1 | . | . | . | .
O=C(Nc1ccc(F)cc1F)N1CCCN(c2ccc([N+](=O)[O-])cn2)CC1 | 2 | 2 | 2 | -6 | -12 | 11 | .
O=C(Nc1ccc(N2CCCCC2)cc1)c1cncc(Br)c1 | -52 | 1 | 0 | -8 | -17 | -114 | .
OCC[C@@H]1C[C@@H](O)[C@H](O)[C@]2(Cc3ccccc3O2)O1 | 39 | 1 | -2 | -7 | -8 | 3 | .
CCOc1ccc(/C=N/Nc2ccccc2)cc1 | 4 | -1 | 2 | 5 | 10 | 1 | .
Cc1ccc2nc(NC(=O)CCNS(=O)(=O)c3cccs3)sc2c1 | -9 | -6 | 6 | 12 | -7 | -24 | .
C=CC[C@@H](CC(=O)N(CCO)Cc1ccccc1)C(=O)N[C@H](COC(=O)[C@@H](CC=C)CC(=O)OC(C)(C)C)Cc1c[nH]c2ccccc12 | 27 | -13 | 1 | -2 | -4 | 14 | .

Compound activity deposited in PubChem by several laboratories.
